Inconclusive results are not listed. A number with no mark means an inactive call. Activity calls are given as the source filed them. Calls come from the whole dose curve.
target: Beta-2 adrenergic receptor (Homo sapiens) (UniProt P07550); test: Adrenergic beta2 receptor (ADRB2) small molecule antagonists, cell-based qHTS assay (AID 1963592); conditions: CHO-ADRB2 cells, isoproterenol-stimulated cAMP HTRF ratio, 0.5 h; series mostly up to 92.4 µM; activity change, negative = inhibition: at the top concentration; note: nearly all actives have a fitted effect of over 50% in size
Sequence (P07550 whole entry, looked up): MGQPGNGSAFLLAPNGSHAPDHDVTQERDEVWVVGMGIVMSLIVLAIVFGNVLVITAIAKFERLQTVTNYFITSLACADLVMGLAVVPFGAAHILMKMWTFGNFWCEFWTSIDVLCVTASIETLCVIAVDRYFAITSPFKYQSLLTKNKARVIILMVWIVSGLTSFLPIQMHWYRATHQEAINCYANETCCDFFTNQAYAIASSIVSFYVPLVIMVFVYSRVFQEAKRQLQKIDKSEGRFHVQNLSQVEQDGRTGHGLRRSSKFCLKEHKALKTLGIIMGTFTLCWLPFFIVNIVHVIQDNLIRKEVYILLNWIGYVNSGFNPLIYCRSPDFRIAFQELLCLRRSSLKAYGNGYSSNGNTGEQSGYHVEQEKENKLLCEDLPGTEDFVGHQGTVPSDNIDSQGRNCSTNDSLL
Procedure, shortened: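 Cells (CHO, stable ADRB2 overexpression) incubated 18-20hr at 37C; compounds added from DMSO; agonist mix (1nM isoproterenol, 100uM IBMX, 25uM Ro-20-1724) added; 0.5hr RT; d2-cAMP and anti-cAMP-cryptate added; 1hr RT; 665/615 nm read.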
% is set by controls: 0 for no effect and ±100 for the full control effect.

Compound	activity change, negative = inhibition
C=CC(=C)CC/C=C(\C)CCC=C(C)C	10.9% [at 19 µM]
C[C@H](CCC(=O)O)[C@H]1CC[C@H]2[C@@H]3[C@H](O)C[C@@H]4C[C@H](O)CC[C@]4(C)[C@H]3C[C@H](O)[C@]12C	13.2% [at 42.5 µM]
CC(C)C[P+](C)(CC(C)C)CC(C)C	-3.73%
CCCCCCCCCCCCCCCCCCN(C)C	-0.864% [at 42.5 µM]
CC(=O)Nc1cccc(C)c1	4.41%
O=C(NCCN1CCOCC1)c1ccc(Cl)cc1	8.85% [at 42.5 µM]
CCCC(C)C	3.35%
CCO	1.91%
O=C(NS(=O)(=O)/C=C/c1ccccc1)c1ccc(F)cc1Cl	-11.5%
CCOC(=O)CCCCCCCCC(=O)OCC	2.91%
CC(C)OC(=O)C(C(=O)OC(C)C)=C1SC=CS1	6.97% [at 42.5 µM]
O=C(CN1CCN(Cc2ccc3c(c2)OCO3)CC1)N1c2ccccc2Sc2ccccc21	-4.55% [at 42.5 µM]
CC(=O)Oc1ccc(C(C)=O)cc1	0.215%
Oc1ccc(Cl)c2cccnc12	12.8% [at 42.5 µM]
CCCCCCCC/C=C\CCCCCCCCOCCO	-11%
O=S(=O)(Cl)c1c(Cl)cccc1Cl	-0.459%

Compound	activity change, negative = inhibition
CCOC(=O)CC1(C)OCC(C)O1 (stereo not given)	2.99%
CCCCCCCCCCC(=O)O	-0.612%
O=C1OCc2ccccc21	-22.4%
CC1(C)C(=O)N(CO)C(=O)N1CO	-6.69%
CCCC(c1cc(C(C)(C)C)c(O)cc1C)c1cc(C(C)(C)C)c(O)cc1C	3.08%
CCCS(=O)c1ccc2nc(NC(=O)OC)[nH]c2c1 (stereo not given)	3.33% [at 42.5 µM]
C/C=C(\C)C#N	2.7%
Cl[Si](Cl)(c1ccccc1)c1ccccc1	-19.7%
N=C(N)c1ccc(OCCCOc2ccc(C(=N)N)cc2)cc1	0.671% [at 42.5 µM]
COC(=O)C(C)O (stereo not given)	-3.07%
CCc1nccnc1CC	-4.86% [at 19 µM]
C=CC(=O)OCCCCCCCCCC	-8.32%
CO[Si](CCCNc1ccccc1)(OC)OC	-14.7%
CCCCCCCCCCCCCCCCOS(=O)(=O)O	4.82% [at 42.5 µM]
CC(C)(c1ccc(Oc2ccc3c(c2)C(=O)OC3=O)cc1)c1ccc(Oc2ccc3c(c2)C(=O)OC3=O)cc1	-3.79%

target: Beta-2 adrenergic receptor (Homo sapiens) (UniProt P07550); test: Adrenergic beta2 receptor (ADRB2) small molecule agonists, cell-based qHTS assay (AID 1963593); conditions: CHO-ADRB2 cells, cAMP HTRF, 30 min; series mostly up to 42.5 µM; activation: at the top concentration; note: potency is the fitted concentration of half-maximal effect;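 for activation: CHO cells stably overexpressing human ADRB2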
Procedure, shortened: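 CHO cells stably over-expressing ADRB2 were plated overnight at 37C, then dosed with compounds plus a stimulation mix containing 100uM IBMX and 25uM Ro-20-1724 for 0.5hr at room temperature. cAMP was measured by HTRF competition, 1hr.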

Compound	activation	Potency
C=CC(=C)CC/C=C(\C)CCC=C(C)C	-16.2% [at 19 µM]	
CCCCCCCCCCCCCCCCCCN(C)C	0.642%	
O=C(NCCN1CCOCC1)c1ccc(Cl)cc1	33.7%	
CCCCCCCCCCCCCOP(=O)(O)O	3.27% [at 92.4 µM]	
O=C(NS(=O)(=O)/C=C/c1ccccc1)c1ccc(F)cc1Cl	-34.4% [at 92.4 µM]	
CC(C)OC(=O)C(C(=O)OC(C)C)=C1SC=CS1	-6.48%	
CC(=O)Oc1ccc(C(C)=O)cc1	-0.873% [at 92.4 µM]	
Cc1ccc(C(=O)Oc2ccc(C(O)CNC(C)(C)C)cc2OC(=O)c2ccc(C)cc2)cc1 (stereo not given)		84.1 nM (active)
Oc1ccc(Cl)c2cccnc12	-4.12%	
CCOC(=O)CC1(C)OCC(C)O1 (stereo not given)	0.0271% [at 92.4 µM]	
CCCCCCCCCCC(=O)O	7.52% [at 92.4 µM]	
O=C1OCc2ccccc21	7.69% [at 92.4 µM]	
CCCS(=O)c1ccc2nc(NC(=O)OC)[nH]c2c1 (stereo not given)	10.2%	
O=C(OCc1ccccc1)C(=O)OCc1ccccc1	-3.72% [at 92.4 µM]	
N=C(N)c1ccc(OCCCOc2ccc(C(=N)N)cc2)cc1	-13.2%	
COC(=O)C(C)O (stereo not given)	18% [at 92.4 µM]	
CCc1nccnc1CC	-6.68% [at 19 µM]	
C=CC(=O)OCCCCCCCCCC	-1.4% [at 92.4 µM]	
CC(C)(c1ccc(Oc2ccc3c(c2)C(=O)OC3=O)cc1)c1ccc(Oc2ccc3c(c2)C(=O)OC3=O)cc1	-35.7% [at 92.4 µM]	

target: D(2) dopamine receptor (Homo sapiens) (UniProt P14416); test: Dopamine D2 receptor (DRD2) small molecule agonists, cell-based qHTS assay (AID 1963594); conditions: HEK293-DRD2 cAMP HTRF, agonist mode, 30 min; series mostly up to 92.4 µM; activation: at the top concentration; note: nearly all actives have a fitted effect of over 35% in size
Sequence (P14416 whole entry, looked up): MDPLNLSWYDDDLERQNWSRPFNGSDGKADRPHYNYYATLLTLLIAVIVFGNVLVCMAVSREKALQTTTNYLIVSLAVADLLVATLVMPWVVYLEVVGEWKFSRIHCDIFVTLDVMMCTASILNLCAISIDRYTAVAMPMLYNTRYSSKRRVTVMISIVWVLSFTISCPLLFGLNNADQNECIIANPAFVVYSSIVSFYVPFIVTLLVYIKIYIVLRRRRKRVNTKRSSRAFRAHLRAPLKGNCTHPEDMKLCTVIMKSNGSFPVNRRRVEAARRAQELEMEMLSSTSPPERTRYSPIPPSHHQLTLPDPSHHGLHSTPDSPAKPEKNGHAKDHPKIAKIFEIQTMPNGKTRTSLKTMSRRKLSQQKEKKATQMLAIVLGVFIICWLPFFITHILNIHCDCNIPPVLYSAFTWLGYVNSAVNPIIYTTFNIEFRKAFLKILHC
Procedure, shortened: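 cAMP accumulation in DRD2-HEK293 cells measured by HTRF after 1 h detection; compounds added 10 min before NKH477 (200nM […]) forskolin-analogue stimulation, 30 min at room temperature, with Ro20-1724 present at 0.1 mM final.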

Compound	activation
C=CC(=C)CC/C=C(\C)CCC=C(C)C	-0.761% [at 19 µM]
C[C@H](CCC(=O)O)[C@H]1CC[C@H]2[C@@H]3[C@H](O)C[C@@H]4C[C@H](O)CC[C@]4(C)[C@H]3C[C@H](O)[C@]12C	-4.32% [at 42.5 µM]
CC(C)C[P+](C)(CC(C)C)CC(C)C	0.293%
CCCCCCCCCCCCCCCCCCN(C)C	-7.48% [at 42.5 µM]
CC(=O)Nc1cccc(C)c1	-2.21%
O=C(NCCN1CCOCC1)c1ccc(Cl)cc1	-0.772% [at 42.5 µM]
CCCCCCCCCCCCCOP(=O)(O)O	1.55%
CCCC(C)C	-1.74%
Cc1[nH]c(=O)c(C#N)cc1-c1ccc2nccn2c1	-12.7% [at 42.5 µM]
CCO	4.05%
CC(=O)Nc1ccc(OCC(O)CNC(C)C)cc1 (stereo not given)	-2.39% [at 42.5 µM]
O=C(NS(=O)(=O)/C=C/c1ccccc1)c1ccc(F)cc1Cl	-0.35%
CCOC(=O)CCCCCCCCC(=O)OCC	1.42%
CC(C)OC(=O)C(C(=O)OC(C)C)=C1SC=CS1	3.1% [at 42.5 µM]
O=C(CN1CCN(Cc2ccc3c(c2)OCO3)CC1)N1c2ccccc2Sc2ccccc21	-7.22% [at 42.5 µM]
CC(=O)Oc1ccc(C(C)=O)cc1	6.34%
Cc1ccc(C(=O)Oc2ccc(C(O)CNC(C)(C)C)cc2OC(=O)c2ccc(C)cc2)cc1 (stereo not given)	-13.9% [at 42.5 µM]
Oc1ccc(Cl)c2cccnc12	-4.46% [at 42.5 µM]

Compound	activation
CCCCCCCC/C=C\CCCCCCCCOCCO	2.4%
CC(=O)OC(C)c1ccccc1 (stereo not given)	-1.4%
O=S(=O)(Cl)c1c(Cl)cccc1Cl	0.373%
CCOC(=O)CC1(C)OCC(C)O1 (stereo not given)	-0.71%
C1CC(COCC2CO2)CCC1COCC1CO1 (stereo not given)	-7.23%
CCCCCCCCCCC(=O)O	-3.42%
O=C1OCc2ccccc21	2.67%
CC1(C)C(=O)N(CO)C(=O)N1CO	0.058%
O=C(O)CNCC(=O)O	-0.477% [at 8.39 µM]
O=C(OCc1ccccc1)C(=O)OCc1ccccc1	0.937%
Cl[Si](Cl)(c1ccccc1)c1ccccc1	-0.702%
N=C(N)c1ccc(OCCCOc2ccc(C(=N)N)cc2)cc1	-8.08% [at 42.5 µM]
CCc1nccnc1CC	-2.33% [at 19 µM]
C=CC(=O)OCCCCCCCCCC	3.87%
CO[Si](CCCNc1ccccc1)(OC)OC	8.8%
CCCCCCCCCCCCCCCCOS(=O)(=O)O	-16.4% [at 42.5 µM]
CC(C)(c1ccc(Oc2ccc3c(c2)C(=O)OC3=O)cc1)c1ccc(Oc2ccc3c(c2)C(=O)OC3=O)cc1	1.16%

Reference: PubChem BioAssay (Tox21)
